In PubChem BioAssay AID1416 (The Scripps Research Institute Molecular Screening Center, 2008):
About 370 (0.17%) of roughly 220,000 compounds were called active. The full list was thinned out, with actives kept by preference. Unmarked numbers belong to inactive results.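 How the source made its calls: active means inhibition above the mean inhibition of all tested compounds plus 3 SD, set separately per screening campaign (cut at about 2.9% in these data); inactive means the rest.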

Biological target: Eukaryotic translation initiation factor 2-alpha kinase 3 (Homo sapiens) (UniProt Q9NZJ5)
Assay: block of dimerizer-induced PERK translation repression, primary screen, PERK inhibitor project, CHO PERK-DD cells, SEAP luminescence, HTS (AID 1416);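 further: PERK kinase domain activated by AP20187 dimerizer at 100 nM; 0% = DMSO with dimerizer and 100% = rapamycin at 8.4 µM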
Details: CHO PERK-DD fusion, SEAP luminescence translation reporter; at 5.6 µM; active compounds read high

Sequence of Eukaryotic translation initiation factor 2-alpha kinase 3 (Homo sapiens) (Q9NZJ5 whole entry, looked up, the tested form may be a part): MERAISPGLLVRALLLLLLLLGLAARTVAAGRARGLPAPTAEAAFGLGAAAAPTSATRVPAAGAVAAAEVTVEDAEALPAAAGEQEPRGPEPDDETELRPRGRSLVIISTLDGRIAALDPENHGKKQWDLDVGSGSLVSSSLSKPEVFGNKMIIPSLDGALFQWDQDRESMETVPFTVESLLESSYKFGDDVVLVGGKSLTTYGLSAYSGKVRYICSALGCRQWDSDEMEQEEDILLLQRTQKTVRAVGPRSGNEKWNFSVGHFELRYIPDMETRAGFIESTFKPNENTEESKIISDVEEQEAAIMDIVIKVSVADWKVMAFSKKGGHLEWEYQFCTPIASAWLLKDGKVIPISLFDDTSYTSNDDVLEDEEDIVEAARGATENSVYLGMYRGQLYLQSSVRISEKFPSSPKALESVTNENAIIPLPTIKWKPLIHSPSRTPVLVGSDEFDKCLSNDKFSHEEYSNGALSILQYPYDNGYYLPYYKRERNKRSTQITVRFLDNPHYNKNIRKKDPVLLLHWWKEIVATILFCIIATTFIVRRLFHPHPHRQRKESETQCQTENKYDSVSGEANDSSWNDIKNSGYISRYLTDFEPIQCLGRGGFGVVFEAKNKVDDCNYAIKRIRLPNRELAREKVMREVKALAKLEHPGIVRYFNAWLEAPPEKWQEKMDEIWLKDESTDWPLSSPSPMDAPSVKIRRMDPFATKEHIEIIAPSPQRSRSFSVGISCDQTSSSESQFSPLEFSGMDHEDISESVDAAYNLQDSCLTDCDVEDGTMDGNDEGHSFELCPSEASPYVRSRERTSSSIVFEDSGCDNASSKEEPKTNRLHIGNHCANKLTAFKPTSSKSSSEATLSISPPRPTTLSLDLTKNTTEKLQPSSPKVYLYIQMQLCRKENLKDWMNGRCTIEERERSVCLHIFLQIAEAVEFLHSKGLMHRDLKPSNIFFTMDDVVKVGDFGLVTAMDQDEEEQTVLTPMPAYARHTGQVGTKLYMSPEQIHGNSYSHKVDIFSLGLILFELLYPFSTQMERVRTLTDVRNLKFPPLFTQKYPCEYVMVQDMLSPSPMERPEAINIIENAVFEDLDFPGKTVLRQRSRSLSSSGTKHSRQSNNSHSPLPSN

SMILES | inhibition
O=[N+]([O-])c1ccccc1NCc1ccccc1Cl | 0.13%
CN(c1ccc(OCC(=O)NC2=NCCS2)cc1)S(=O)(=O)c1ccc(F)cc1 | 1.79%
Cc1c(-c2ccccc2)cn2c1-c1ccc(C)n1CC2 | 0.83%
O=C(Nc1ccccc1)O/N=C1/CCCc2occc21 | 0.48%
Cc1cccc(C)c1NC(=O)Nc1ccccc1-n1ccnc1 | 1.72%
O=S(=O)(NCC1OCCc2ccccc21)c1ccccc1 (stereo unspecified) | 0.47%
O=C(Nc1ccc2c(c1)C(=O)OC2)Nc1cccc2ccccc12 | 1.57%
Cc1cc(NC(=O)/C=C/C(=O)N(c2ccccc2C)C(C(=O)NC2CCCC2)c2ccc(F)cc2)no1 (stereo unspecified) | 2.4%
O=C(O)/C=C\C(=O)Nc1ccc(OCc2ccccc2)cc1 | 1.09%
CSc1ccc(NC(=O)/C=C/C(=O)O)cc1 | 0.87%
CCOC(=O)Cn1c(SC)nc2sc3c(c2c1=O)CC(C)(C)OC3 | 0.18%
COc1cc(/C=C/C(=O)OCC(=O)NC(=O)NCc2ccccc2)ccc1OCC#N | 0.97%
S=c1[nH]nc(COc2ccccc2)n1-c1ccccc1 | 0.99%
Cc1ccc2c(c1)NCC(C(=O)NC1CCC(C)CC1)O2 (stereo unspecified) | 0.88%
O=C(NC(=O)N1CCOCC1)c1ccccc1 | 0.27%
COc1ccccc1-n1c(-c2cc(-c3ccco3)[nH]n2)n[nH]c1=S | 1.16%
COCc1c(C(=O)OCc2c(C)noc2C)oc2ccccc12 | 1.59%
c1nc(COc2nsnc2N2CCOCC2)cs1 | 0.89%
COc1ccc(NC(=S)Nc2ccc(S(N)(=O)=O)cc2)c(C)c1 | 1.02%
Cc1c(C(=O)N(Cc2ccccc2)Cc2cccnc2)cnn1-c1ccc(F)cc1 | -0.72%
Cc1nc(CN2CCN(C(=O)CCc3nnc(Cc4c[nH]c5ccccc45)o3)CC2)cs1 | 0.14%
Cc1nn(CC2CC2)c(=O)n1N(C)c1ncc(C(F)(F)F)cc1Cl | 1.31%
Cc1ccc(S(=O)(=O)Cc2cc(-c3ccc(Cl)cc3)no2)cc1 | 0.87%
Nc1ccc(S(=O)(=O)Nc2nccc(/C=C/c3ccc(Br)s3)n2)cc1 | 1.17%

SMILES | inhibition
Cc1ccoc1C(=O)Nc1cccc(Oc2ccccc2)c1 | -1%
O=C(Nc1ccccc1)OCc1cc(-c2ccc(Cl)cc2)on1 | 3.15% (active)
COc1ccccc1CN(C)C(=O)C1(c2ccc(Cl)cc2)CC1 | 0.49%
CCOC(=O)CSc1nc2sc3c(c2c(=O)[nH]1)CC(C)(C)OC3 | 2.96% (active)
Cc1cc(-c2n[nH]c(=S)n2-c2ccc(C)c(C)c2)no1 | 3.32% (active)
CCCCC(CC(C)O)c1n[nH]c(=S)n1-c1ccccc1 (stereo unspecified) | 0.58%
NCC(=O)c1cccc2ccc[n+]([O-])c12 | -0.12%
Cc1ccc(Oc2cnn(-c3ccccc3)c(=O)c2Br)cc1 | 2.99% (active)
COc1ccc(-c2csc(NC(=O)COC(=O)c3ccc(Br)o3)n2)cc1 | 0.82%
CCOc1c(Br)cc(/C=C2\C(=O)N(CCC#N)N=C2C)cc1OC | 1.06%
Cc1cc(NC(=O)CCC(=O)N(CC(=O)NCC2CCCO2)c2ccccc2C)no1 (stereo unspecified) | 0.7%
COc1ccc(-n2c(C)nn(CC3CC3)c2=O)cc1 | 0.52%
Cc1ccc(C(C)(C)C)c(OCCCCN2CCCC2)c1 | -1.02%
COc1ccc(CN2CCCC(CNC(=O)c3ccc(F)cc3)C2)cc1OC (stereo unspecified) | 0.78%
CCOC(=O)C1=C(C)N=C2c3ccccc3C(=O)C2C1c1ccc(Br)cc1 (stereo unspecified) | 0.04%
O=S(=O)(Nc1ncccn1)c1ccc(NS(=O)(=O)c2cccc(Cl)c2Cl)cc1 | 0.64%
NC(=O)Cc1ccc2sc(-c3ccccc3)nc2c1 | 0%
CC(=O)Nc1ccccc1NC(=O)c1cc(C)cc(C)c1 | 0.02%
O=c1[nH][nH]c(=O)c2cc(N3CCCC3)ccc12 | 0.69%
CCOc1ccc(S(=O)(=O)Nc2nccs2)cc1 | 1.47%
Cc1c(Cl)c([N+](=O)[O-])nn1CC(=O)NCC1CCCO1 (stereo unspecified) | 0.38%
CCc1ccc(N(CC(=O)Nc2sc3c(c2C(=O)OC)CCCC3)S(C)(=O)=O)cc1 | 0.54%
COc1cccc(-c2ccc(C#N)c(SCC(=O)NCCc3ccc(Cl)cc3)n2)c1 | 1.75%
Cc1ccccc1C1=N/C(=C/c2cccnc2)C(=O)O1 | 0.44%

SMILES | inhibition
COc1ccc(C2c3c(C)nn(-c4ccccc4)c3NC(=O)N2c2ccccc2)cc1 (stereo unspecified) | -0.38%
O=C1COc2ccc(C(=O)COC(=O)c3cccnc3Cl)cc2N1 | 0.94%
C=CCSC(CC)(CC)C(N)=O | 2.98% (active)
CN(C)S(=O)(=O)c1cccc(NC(=S)NCc2ccc3c(c2)OCO3)c1 | -0.05%
Cc1ccc2cc(C)c(N3CCC(C)CC3)nc2c1 | 1.08%
CCn1cc(CN2CCCC(CNS(=O)(=O)Cc3ccccc3)C2)cn1 (stereo unspecified) | 1.56%
O=C(Nc1cccnc1)c1cc([N+](=O)[O-])ccc1Cl | 1.12%
CC(=O)C1(C)N(O)C(C)(C)C(c2cccs2)=[N+]1[O-] (stereo unspecified) | 0.19%
Cc1ccc(S(=O)(=O)NCC(=O)N(CC(=O)NC(C)(C)C)Cc2cccs2)cc1 | 1.04%
CSc1sc(C(=O)NC(=O)NCc2cccnc2)c(C)c1-c1ccon1 | -0.78%
CC1=C(C(=O)N(C)C)C(c2ccccc2OC(F)F)NC(=O)N1 (stereo unspecified) | 1.73%
CCn1nc(C)c(CN2CCN(Cc3ccc(OC)c(C)c3C)C(CCO)C2)c1C (stereo unspecified) | -0.31%
CC(=O)Nc1cccc(/C(C)=N/NC(=O)c2c(-c3ccccc3Cl)noc2C)c1 | -0.07%
CS(=O)(=O)N(CC(=O)Nc1ccc(F)cc1F)c1cccc([N+](=O)[O-])c1 | 1.41%
Cc1ccc(SCCC(=O)Nc2cc(C)on2)cc1 | 1.3%
CC(=O)NC1=NN(C(C)=O)C(C)(c2ccc(C)cc2)S1 (stereo unspecified) | 0.26%
CCOC(=O)c1ccc(NC(=O)c2cc(=O)[nH]c3ccccc23)cc1 | 0.84%
Cc1ccc(N2C(=O)C(Cc3ccccc3)NC2=S)cc1 (stereo unspecified) | -0.27%
COc1cc(/C=N/NC(=O)Nc2ccccc2)ccc1OCCOc1ccccc1C | 0.13%
COc1ccc(CC(NC(C)=O)C(=O)NC2CCN(C(=O)c3ccc(OC)c(OC)c3)CC2)cc1OC (stereo unspecified) | 0.49%
O=C(Cn1cnc2ccccc21)N/N=C/c1ccco1 | -0.07%
O=C(CC1Nc2ccccc2NC1=O)Nc1ccccc1NC(=O)CC1Nc2ccccc2NC1=O (stereo unspecified) | 0.97%
CCN(CC)CCOC(=O)c1ccc(NC(=O)CNC(=O)c2ccccc2)cc1 | 2.02%
C=CCSc1nc2ccccc2[nH]1 | -0.36%

SMILES | inhibition
O=C(Nc1cccc(F)c1)N1C2CCC1CC(O)(c1cccnc1)C2 (stereo unspecified) | 0.63%
CC1=NN(C(C)C)C(=O)C1 | 0.1%
Cc1nnc(SCC(=O)Nn2cnnc2)s1 | 0.16%
CCC(C)OC(=O)C(C)Oc1ccc(-c2ccccc2)cc1 (stereo unspecified) | -0.27%
CCC1(C)Cc2c(sc3nc(SC)[nH]c(=O)c23)CO1 (stereo unspecified) | -0.25%
COc1ccc2[nH]c(=O)c(CNc3ccc(C)c(C)c3)cc2c1 | 0.88%
O=C(NNc1cc(Cl)cc(Cl)c1)c1c(F)cccc1Cl | 0.97%
O=C(c1ccco1)N1CCN(C(=O)C2CCCN(S(=O)(=O)c3cccc4nsnc34)C2)CC1 (stereo unspecified) | 0.2%
CC(=O)c1cc2c(cc1NC(=O)CN1CCCCCC1)OCO2 | -1.22%
COCCNC(=S)N1CCC(NC(=O)C23CC4CC(CC(C4)C2)C3)CC1 | -0.41%
CCc1cc(C(N)=O)c(NC(=O)c2ccc(OC)cc2)s1 | 0.45%
CCN(CC)CC1(O)CCN(C(=O)c2ccc(Cl)c(Cl)c2)CC1 | 1.07%
CC(=O)N1CCN(S(=O)(=O)c2ccc(C)c([N+](=O)[O-])c2)C1C(C)C (stereo unspecified) | 0.34%
O=C(C1CCCN1S(=O)(=O)c1ccc(Br)cc1)N1CCOCC1 (stereo unspecified) | 1.24%
Cc1cc(=O)[nH]c(N/N=C/c2c(C)nn(-c3ccccc3Cl)c2Cl)n1 | 0.41%
COc1cc(NS(=O)(=O)c2ccc(NC(=O)CN3C(=O)c4ccccc4C3=O)cc2)ncn1 | 2.32%
C=C(C)CSc1nnc(-c2ccc(C)cc2)n1N | 0.46%
Cc1ccc2cc(/C=N/NC(=O)[C@@H]3CCCN3)c(Cl)nc2c1 | -0.87%
O=C(CN1CCN(S(=O)(=O)c2ccc3ccccc3c2)CC1)NC(=O)NC1CCCCC1 | -1.71%
COC(=O)CSc1nc2c(c(C3CC=CCC3)c1C#N)CCC2 (stereo unspecified) | 0.22%
O=c1c2sccc2nc(SCc2cc(=O)n3ccccc3n2)n1-c1ccc(Br)cc1 | -1.2%
CN(C)S(=O)(=O)N1CCN(c2ccc([N+](=O)[O-])cc2)CC1 | 0.53%
CSc1ccccc1C(=O)NCc1ccccc1 | 1.84%
O=[N+]([O-])c1ccc(NCCCO)c(C(F)(F)F)c1 | 0.52%
